Measured values published in PubChem BioAssay (NCI).
Compounds without any hit were thinned out: in the full panel of roughly 83,000, 20% have a hit.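 In brief: 96-well plates, 48 h treatment, single concentration, percent growth endpoint.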 Active and inactive are the calls of the source. Rule for the calls: active = growth percent below 10; inactive = the rest.

Key:
Test in all cases: NCI-60 one-dose screen, 48 h (100 = growth as untreated, 0 = no growth, -100 = all killed)
NCI-H23 lung = tested on: NCI-H23 lung
NCI-H226 lung = tested on: NCI-H226 lung
NCI-H322M lung = tested on: NCI-H322M lung
HOP-62 NSCLC = tested on: HOP-62 NSCLC
NCI-H460 lung = tested on: NCI-H460 lung
HOP-92 NSCLC = tested on: HOP-92 NSCLC
NCI-H522 lung = tested on: NCI-H522 lung
A549/ATCC NSCLC = tested on: A549/ATCC NSCLC
786-0 renal = tested on: 786-0 renal
COLO 205 colon = tested on: COLO 205 colon
DU-145 prostate = tested on: DU-145 prostate
K-562 leukemia = tested on: K-562 leukemia
MALME-3M melanoma = tested on: MALME-3M melanoma
MDA-MB-231 breast = tested on: MDA-MB-231 breast
RXF 393 renal = tested on: RXF 393 renal
SF-268 CNS = tested on: SF-268 CNS
SF-295 CNS = details: 10 µM unless noted
SF-539 CNS = tested on: SF-539 CNS
UACC-257 melanoma = tested on: UACC-257 melanoma
M14 melanoma = tested on: M14 melanoma

Measured: growth

COC[C@H]1OC(=O)c2coc3c2[C@@]1(C)C1=C(C3=O)[C@@H]2CCC(=O)[C@@]2(C)C[C@H]1OC(C)=O
inactive: NCI-H23 lung; 10 µM unless noted 56.5% | NCI-H226 lung; 10 µM unless noted 62.5% | NCI-H322M lung; 10 µM unless noted 35.3% | HOP-62 NSCLC; 10 µM unless noted 57.7% | NCI-H460 lung; 10 µM unless noted 43% | NCI-H522 lung; 10 µM unless noted 48.4% | A549/ATCC NSCLC; 10 µM unless noted 10.1% | 786-0 renal; 10 µM unless noted 39.3% | COLO 205 colon; 10 µM unless noted 65.2% | DU-145 prostate; 10 µM unless noted 45.2% | K-562 leukemia; 10 µM unless noted 70.7% | MALME-3M melanoma; 10 µM unless noted 32.8% | MDA-MB-231 breast; 10 µM unless noted 67.8% | RXF 393 renal; 10 µM unless noted 10.4% | SF-268 CNS; 10 µM unless noted 51.8% | SF-295 CNS 39.5% | SF-539 CNS; 10 µM unless noted 28.6% | UACC-257 melanoma; 10 µM unless noted 23%
active: HOP-92 NSCLC; 10 µM unless noted -0.194%

COc1cc(/C=C\[N+](=O)[O-])ccc1OCc1ccccc1
active: 786-0 renal; 10 µM unless noted -17.4% | K-562 leukemia; 10 µM unless noted 0.133% | RXF 393 renal; 10 µM unless noted -86.1%
inactive: NCI-H23 lung; 10 µM unless noted 34.6% | NCI-H226 lung; 10 µM unless noted 105% | NCI-H322M lung; 10 µM unless noted 94.5% | HOP-62 NSCLC; 10 µM unless noted 30.7% | NCI-H460 lung; 10 µM unless noted 62.4% | HOP-92 NSCLC; 10 µM unless noted 66.3% | NCI-H522 lung; 10 µM unless noted 73.5% | A549/ATCC NSCLC; 10 µM unless noted 64.7% | COLO 205 colon; 10 µM unless noted 32.7% | DU-145 prostate; 10 µM unless noted 44.3% | MALME-3M melanoma; 10 µM unless noted 77.9% | MDA-MB-231 breast; 10 µM unless noted 12.5% | SF-268 CNS; 10 µM unless noted 19.4% | SF-295 CNS 48.7% | SF-539 CNS; 10 µM unless noted 30.8% | UACC-257 melanoma; 10 µM unless noted 61.8% | M14 melanoma; 10 µM unless noted 15.5%

CC[C@H](C)[C@H]1O[C@]2(C=C[C@@H]1C)C[C@@H]1C[C@@H](C/C=C(\C)[C@@H](O[C@H]3C[C@H](OC)[C@@H](O[C@H]4C[C@H](OC)[C@@H](NC)[C@H](C)O4)[C@H](C)O3)[C@@H](C)/C=C/C=C3\CO[C@@H]4[C@H](O)C(C)=C[C@@H](C(=O)O1)[C@]34O)O2
active: NCI-H23 lung; 10 µM unless noted -68.8% | NCI-H226 lung; 10 µM unless noted -75.2% | NCI-H322M lung; 10 µM unless noted -22.3% | HOP-62 NSCLC; 10 µM unless noted -60.9% | NCI-H460 lung; 10 µM unless noted -77.4% | HOP-92 NSCLC; 10 µM unless noted -33.8% | NCI-H522 lung; 10 µM unless noted -70.3% | A549/ATCC NSCLC; 10 µM unless noted -51.6% | 786-0 renal; 10 µM unless noted -88.4% | COLO 205 colon; 10 µM unless noted -71.6% | DU-145 prostate; 10 µM unless noted -85.2% | K-562 leukemia; 10 µM unless noted -41.4% | MALME-3M melanoma; 10 µM unless noted -67.2% | MDA-MB-231 breast; 10 µM unless noted -71.9% | RXF 393 renal; 10 µM unless noted -88.4% | SF-268 CNS; 10 µM unless noted -56% | SF-295 CNS -65.6% | SF-539 CNS; 10 µM unless noted -79.7% | UACC-257 melanoma; 10 µM unless noted -56.7% | M14 melanoma; 10 µM unless noted -68.6%

Cc1cc[c-]cc1.Fc1c[c-]c(-c2ccccn2)c(F)c1.[Pt+2].c1ccc([PH+](c2ccccc2)c2ccccn2)cc1
inactive: NCI-H23 lung; 10 µM unless noted 70% | NCI-H226 lung; 10 µM unless noted 58.1% | NCI-H322M lung; 10 µM unless noted 83.6% | HOP-62 NSCLC; 10 µM unless noted 90.6% | NCI-H460 lung; 10 µM unless noted 61.5% | HOP-92 NSCLC; 10 µM unless noted 56.3% | NCI-H522 lung; 10 µM unless noted 64.4% | A549/ATCC NSCLC; 10 µM unless noted 41.8% | 786-0 renal; 10 µM unless noted 63.5% | COLO 205 colon; 10 µM unless noted 32.9% | DU-145 prostate; 10 µM unless noted 59.1% | K-562 leukemia; 10 µM unless noted 23.9% | MDA-MB-231 breast; 10 µM unless noted 67.8% | RXF 393 renal; 10 µM unless noted 32.6% | SF-268 CNS; 10 µM unless noted 62.1% | SF-295 CNS 72% | SF-539 CNS; 10 µM unless noted 72.3% | UACC-257 melanoma; 10 µM unless noted 87.2% | M14 melanoma; 10 µM unless noted 62.1%
active: MALME-3M melanoma; 10 µM unless noted -2.32%

CC(=O)OCC1OC([S-])C(OC(C)=O)C(OC(C)=O)C1OC(C)=O.[Au+].c1ccc(CN2[CH-]N(Cc3ccccc3)C(c3ccccc3)=C2c2ccccc2)cc1
inactive: NCI-H226 lung; 10 µM 92.1% | NCI-H322M lung; 4.75 µM 20.8% | NCI-H322M lung; 10 µM 57.5% | HOP-62 NSCLC; 10 µM 45.1% | NCI-H460 lung; 10 µM 29.2% | A549/ATCC NSCLC; 10 µM 59.2% | COLO 205 colon; 10 µM 13.6% | DU-145 prostate; 4.75 µM 10.1% | DU-145 prostate; 10 µM 11.3% | SF-539 CNS; 4.75 µM 14.3% | SF-539 CNS; 10 µM 41.8% | UACC-257 melanoma; 10 µM 20.6%
active: NCI-H23 lung; 4.75 µM 3.45% | NCI-H23 lung; 10 µM 2.04% | NCI-H226 lung; 4.75 µM 9.99% | HOP-62 NSCLC; 4.75 µM -12.6% | NCI-H460 lung; 4.75 µM 1.76% | HOP-92 NSCLC; 4.75 µM -24% | HOP-92 NSCLC; 10 µM -9.45% | NCI-H522 lung; 4.75 µM -68.7% | NCI-H522 lung; 10 µM -27.9% | A549/ATCC NSCLC; 4.75 µM 8.63% | 786-0 renal; 4.75 µM -33.7% | 786-0 renal; 10 µM -72.1% | COLO 205 colon; 4.75 µM -75.6% | K-562 leukemia; 4.75 µM -15.1% | K-562 leukemia; 10 µM -6.23% | MALME-3M melanoma; 4.75 µM -20.1% | MALME-3M melanoma; 10 µM -49% | MDA-MB-231 breast; 4.75 µM -43.6% | MDA-MB-231 breast; 10 µM -55.7% | RXF 393 renal; 4.75 µM -65.4% | RXF 393 renal; 10 µM -75% | SF-268 CNS; 4.75 µM -6.05% | SF-268 CNS; 10 µM -36% | UACC-257 melanoma; 4.75 µM -17.4% | M14 melanoma; 4.75 µM 8.95% | M14 melanoma; 10 µM -12%

CC[C@H](C)[C@H](NC(=O)c1ncccn1)C(=O)N(C)[C@H](C[C@@H](OC(C)=O)c1nc(C(=O)N[C@@H](Cc2ccccc2)C[C@H](C)C(=O)OC)cs1)C(C)C
inactive: NCI-H23 lung; 10 µM unless noted 40.9% | NCI-H226 lung; 10 µM unless noted 51.2% | NCI-H322M lung; 10 µM unless noted 42% | HOP-62 NSCLC; 10 µM unless noted 22.8% | NCI-H460 lung; 10 µM unless noted 10.8% | HOP-92 NSCLC; 10 µM unless noted 33.5% | A549/ATCC NSCLC; 10 µM unless noted 32.9% | 786-0 renal; 10 µM unless noted 38.5% | MALME-3M melanoma; 10 µM unless noted 60.7% | SF-268 CNS; 10 µM unless noted 30.6% | SF-295 CNS 14.4% | UACC-257 melanoma; 10 µM unless noted 50.2%
active: NCI-H522 lung; 10 µM unless noted 0.376% | COLO 205 colon; 10 µM unless noted 4.56% | DU-145 prostate; 10 µM unless noted 9.45% | K-562 leukemia; 10 µM unless noted 7.26% | MDA-MB-231 breast; 10 µM unless noted 4.19% | RXF 393 renal; 10 µM unless noted -8.95% | SF-539 CNS; 10 µM unless noted -51.1% | M14 melanoma; 10 µM unless noted 5.61%
